Assay results as given in PubChem BioAssay (NCATS).
Records with an inconclusive call do not appear. The source made the active and inactive calls. Unless noted, the rule behind the calls is not given here.

Assays:
[1] = qHTS profiling of the MIPE4 collection as inhibitors of Plasmodium falciparum (3D7) proliferation (AID 743344);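 note: scaled between DMSO vehicle wells and 0.29 µM artemisinin as full inhibition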; conditions: P. falciparum 3D7 in erythrocytes, SYBR Green DNA fluorescence, 72 h; at 28.5 µM
Summary of the method: (§1)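 Parasite DNA was quantified by SYBR Green I fluorescence (ex 485, em 535 nm) after overnight lysis in saponin/Triton buffer at room temperature. Cultures at 0.3% parasitemia and 2.5% hematocrit were first exposed to compound for 72 h at 37 C; signals were normalised to artemisinin (0.29 uM) and vehicle wells.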

[2] = qHTS profiling of the MIPE4 collection as inhibitors of Plasmodium falciparum (DD2) proliferation (AID 743345); conditions: P. falciparum Dd2 in erythrocytes, SYBR Green DNA, 72 h; at 28.5 µM unless noted
Summary of the method: as §1

[3] = qHTS profiling of the MIPE4 collection as inhibitors of Plasmodium falciparum (DD2) proliferation (Rep 2) (AID 743346); conditions: P. falciparum Dd2 in erythrocytes, SYBR Green DNA, 72 h; at 28.5 µM
Summary of the method: as §1

[4] = qHTS profiling of the MIPE4 collection as inhibitors of Plasmodium falciparum (HB3) proliferation (AID 743347);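 note: plate controls were DMSO vehicle wells for no effect and artemisinin wells for full effect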; conditions: P. falciparum HB3 in erythrocytes, SYBR Green DNA, 72 h; at 28.5 µM
Summary of the method: as §1

[5] = High-throughput drug toxicity screening in the BPDCN cell line Gen2.2 (AID 1224824); conditions: Gen2.2 BPDCN cells; at 45.8 µM (top of the series);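 note: cells exposed to compounds for 48 h before reading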
Summary of the method: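 Seed 500 exponentially growing Gen2.2 cells/well; add compounds by pin tool; incubate 48 h, 37 °C, 5% CO2; add CellTiter-Glo, 15 min RT; read luminescence. % activity vs DMSO (100%) and bortezomib (0%).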

[6] = High-throughput drug toxicity screening in the BPDCN cell line Cal-1 (AID 1224825); conditions: Cal-1 BPDCN cell viability, qHTS; at 45.8 µM (top of the series)
Summary of the method: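 Percent activity derived from CellTiter-Glo luminescence, scaling DMSO to 100% and 9.2 uM final bortezomib to 0%. BPDCN Cal-1 cells (500/well, RPMI plus 10% FBS) incubated with compounds 48 hours at 37C before reading.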

[7] = qHTS assay for measurement of the activity of small molecule inhibitors on Zika virus induced Caspase-3 activity in human iPSC derived neural progenitor cells (hNPCs) (AID 1224857; active = well fitted curve in the direction sought with a large enough effect; an effect the other way counts as inactive or inconclusive; note: nearly all actives have a fitted effect of over 65% in size; note: potency is the fitted concentration of half-maximal effect)
Summary of the method: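 Values are percent inhibition of virus-induced caspase-3/7 signal, scaled between uninfected cells and ZIKV-infected cells. Infection used 2 FFU/cell for 6 h after 1 h compound exposure.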

[8] = qHTS assay for measurement of the activity of small molecule inhibitors on Zika virus induced Caspase-3 activity in human astrocytoma cells (AID 1224859; active = well fitted curve in the direction sought with a large enough effect; an effect the other way counts as inactive or inconclusive;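 note: plate controls were ZIKV-infected untreated cells for no effect and uninfected cells for full effect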)
Summary of the method: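 Compound added 1 h pre-infection; ZIKV 2 FFU/cell on SNB-19 cells, 6 h, 37 C/5% CO2. Caspase-Glo 3/7 luminescence; values as % inhibition of ZIKV-induced caspase activity.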

[9] = qHTS Screen of the MIPE 4.0 Collection Against Ewings Sarcoma (TC71) (AID 1259253; active = well fitted curve in the direction sought with a large enough effect; an effect the other way counts as inactive or inconclusive; note: nearly all actives have a fitted effect of over 40% in size; note: potency is the fitted concentration of half-maximal effect)
Summary of the method: (§2)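 CellTiter-Glo luminescence after 48 h compound exposure (titration) gave viability; percent activity used DMSO-treated cells as no inhibition and medium-only wells as full inhibition. Cells grown in RPMI/5% FBS, dosed 4 h post-seeding.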

[10] = qHTS Screen of the MIPE 4.0 Collection Against Ewings Sarcoma (RDES) (AID 1259252; active = well fitted curve in the direction sought with a large enough effect; an effect the other way counts as inactive or inconclusive; note: nearly all actives have a fitted effect of over 35% in size; note: potency is the fitted concentration of half-maximal effect)
Summary of the method: as §2

[11] = qHTS profiling for inhibitors of Plasmodium falciparum (HB3) proliferation (AID 743324; active = well fitted curve in the direction sought with a large enough effect; an effect the other way counts as inactive or inconclusive;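 note: 100% = DMSO vehicle wells and 0% = artemisinin-treated control wells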); conditions: Plasmodium falciparum HB3 blood-stage proliferation; at 28.7 µM (top of the series) unless noted
Summary of the method: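 SYBR Green fluorescence (485 ex/535 em) of lysed cultures, incubated overnight at room temperature in the dark, quantifies parasite DNA. Infected erythrocytes at 0.3% parasitemia and 2.5% hematocrit were exposed 72 h; values normalized to DMSO and 0.29 uM artemisinin controls.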

SMILES	parasite growth, % of DMSO control [1]	parasite growth remaining, % of DMSO control (lower = more inhibition) [2]	parasite growth, % of control (lower = inhibition) [3]	growth, % of control [4]	cell viability, % of control (lower = more cytotoxic) [5]	viability (% of control) [6]	Potency [7]	Potency [8]	Potency [9]	Potency [10]	remaining proliferation (% of control), lower = more inhibition [11]
CCOC(=O)Nc1ccc(NCc2ccc(F)cc2)cc1N	12.8%	13.7%	30.4%	15.1%	120%	105%	inactive	inactive	29600 nM (active)	–	–
CCN1CCN(C(=O)Cc2ccc(Nc3ncc(F)c(Nc4ccc(C(=O)Nc5ccccc5Cl)cc4)n3)cc2)CC1	6.35%	7.02%	14.2%	7.73%	2.73%	2.31%	inactive	inactive	5900 nM (active)	8330 nM (active)	–
NC1=NC(=O)N2CC12 (configuration not stated)	49.2%	93.9%	46.3%	68.6%	8.27%	7.57%	inactive	inactive	–	inactive	–
C[C@@]12OC(=O)[C@]1([C@@H](O)[C@@H]1C=CCCC1)NC(=O)[C@H]2CCCl	4.78%	7.57%	10.7%	5.21%	–	3.86%	inactive	inactive	29.6 nM (active)	37.2 nM (active)	–
Cc1c(N)nc([C@H](CC(N)=O)NC[C@@H](N)C(N)=O)nc1C(=O)N[C@H](C(=O)N[C@@H](C)[C@H](O)[C@@H](C)C(=O)N[C@@H](C(=O)NCCc1nc(-c2nc(C(=O)NCCC[S+](C)C)cs2)cs1)[C@@H](C)O)C(O[C@H]1O[C@H](CO)[C@H](O)[C@@H](O)[C@@H]1O[C@H]1O[C@H](CO)[C@@H](O)[C@H](OC(N)=O)[C@H]1O)c1cnc[nH]1 (some centres not stated)	11%	9.76%	15.5%	68.4%	–	16%	inactive	inactive	526 nM (active)	1050 nM (active)	–
CCCCCC[C@H]1C(=O)O[C@H](C)[C@H](NC(=O)c2cccc(NC=O)c2O)C(=O)O[C@@H](C)[C@@H]1OC(=O)CC(C)C	12%	17.3%	14.5%	26.2%	177%	85.6%	inactive	inactive	–	41.8 nM (active)	–
N#C[C@H](O[C@@H]1O[C@H](CO[C@@H]2O[C@H](CO)[C@H](O)[C@H](O)[C@H]2O)[C@H](O)[C@H](O)[C@H]1O)c1ccccc1	61.2%	17.6%	37.7%	60.6%	–	52.5%	inactive	inactive	20900 nM (active)	23500 nM (active)	–
CC(=O)N(C)c1cccc(-c2ccnc3c(C(=O)c4cccs4)cnn23)c1	44.9%	66.2%	51.9%	50.4%	111%	72.5%	inactive	inactive	–	–	–
C[C@]12CCC(=O)C(O)=C1CC[C@@H]1[C@H]3CCC(=O)[C@@]3(C)CC[C@@H]12	77.1%	94.3%	71.5%	54.8%	78%	116%	inactive	inactive	–	–	–
CC(C)[C@H]1C(=O)N[C@H](CO)Cc2c[nH]c3cccc(c23)N1C	87.1%	97.6%	147%	88.8%	391%	82.8%	23500 nM (active)	inactive	inactive	–	80%
O=S(=O)(F)Cc1ccccc1	95.8%	95.2%	85.6%	94%	76.9%	97.3%	inactive	inactive	inactive	41.8 nM (active)	–
CO[C@H]1CCC(O[C@H]2C[C@H]([C@]3(C)CC[C@]4(C[C@H](O)[C@@H](C)[C@@H]([C@@H](C)C=C(C)C(=O)[C@H](C)C[C@H](C)C(=O)O)O4)O3)O[C@]3(O[C@@H]([C@H]4O[C@@](O)(CO)[C@H](C)C[C@H]4C)C[C@H]3C)[C@H]2C)O[C@H]1C (some centres not stated)	11.2%	5.36%	23.1%	8.74%	92%	72.5%	inactive	inactive	332 nM (active)	418 nM (active)	–
CC(C)(C)c1cc(C=C(C#N)C#N)cc(Br)c1O	34.5%	93.3%	37.3%	34.7%	12.6%	11%	inactive	inactive	–	–	–
CC=C(C)C(=O)N[C@@H](c1ccccc1)[C@@H](O)C(=O)O[C@H]1C[C@@]2(O)[C@@H](OC(=O)c3ccccc3)[C@@H]3[C@]4(OC(C)=O)CO[C@@H]4C[C@H](O)[C@@]3(C)C(=O)[C@H](OC(C)=O)C(=C1C)C2(C)C	4.24%	14%	15.6%	6.33%	47%	19.1%	inactive	inactive	–	inactive	–
